PfHsp90 yeast 2: inhibits growth of yeast expressing Plasmodium falciparum Hsp90; AID 504621; inhibition, % at 9.4 µM; S. cerevisiae expressing PfHsp90, BacTiter-Glo ATP, 48 h; yeast lacking PDR1 and PDR3 efflux regulators; 0.32% of 310,000 active;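 active = every replicate shows inhibition above about 80%, whatever the replicate mean, limit read from the data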;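 also: 0% = DMSO neutral controls and 100% = 20 µM radicicol positive controls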
tim23-1 inh: inhibits growth of tim23-1 mutant yeast | S. cerevisiae tim23-1 growth, BacTiter-Glo luminescence, 24 h | inhibition, % at 20 µM | AID 463212 | 1.3% of 330,000 active;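 active = growth inhibition of the mutant yeast at or above 50%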;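 also: temperature-sensitive mutant grown at 25 °C; plate controls were DMSO-treated mutant yeast for no effect and medium wells lacking yeast for full effect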
tim10-1 inh: inhibits growth of tim10-1 mutant yeast. inhibition, % at 20 µM. S. cerevisiae tim10-1 ts strain growth, BacTiter-Glo, 24 h. 2.2% of 330,000 active;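 active = inhibition of at least 40%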;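 also: mutant grown at 25 °C; 0% = DMSO wells with yeast and 100% = wells holding no yeast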
SKKanGAS inh: inhibitors of SKKanGAS S. pyogenes growth in kanamycin (SK-promoter or general growth effect) | AID 1662 | BacTiter-Glo, 6 h | inhibition, % at 7.5 µM | 1.3% of 300,000 active;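 active = mean replicate score, as percent of positive control median, at least 50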;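 also: strain carries kanamycin resistance gene driven by streptokinase promoter and grows in 40 µg/ml kanamycin; loss of luminescence reflects streptokinase promoter inhibition or plain growth inhibition; 0% = median of DMSO wells and 100% = positive control at its reference dose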
TIM10 inh: TIM10 yeast growth inhibition. S. cerevisiae TIM10 strain growth, BacTiter-Glo luminescence, 24 h. inhibition, % at 10 µM. 1.4% of 330,000 active. AID 463195;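 active = inhibition of 40% or more at the single tested concentration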;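 also: wild-type TIM10 isogenic control strain grown at permissive 25 °C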
NLRP3 yeast inh: inhibitors of NALP3 inflammasome in yeast. inhibition, % at 10 µM. 0.39% of 330,000 active. Yeast reconstituted NLRP3/ASC/caspase-1, beta-gal luminescence, 24 h. AID 2825;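 active = inhibition of 50% or more; inactive = inhibition below 50%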;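 also: plate controls were induced DMSO wells for no effect and uninduced yeast grown without galactose for full effect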
tim10-1 conf: tim10-1 yeast growth inhibition, confirmed; shares compounds with tim10-1 inh; S. cerevisiae tim10-1 ts strain growth, BacTiter-Glo, 24 h; inhibition, % at 20 µM; 56% of 7,400 active; AID 463213;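 active = inhibition of yeast growth at or above a set limit in either of two repeat tests at 20 µM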;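 also: tim10-1 mutant grown at permissive 25 °C to find synthetic lethal compounds; 0% = DMSO yeast wells and 100% = medium wells without yeast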
TIM10 conf: confirmation of TIM10 yeast growth inhibitors; shares compounds with TIM10 inh; S. cerevisiae tim10 strain growth, BacTiter-Glo luminescence, 24 h; inhibition, % at 10 µM; 63% of 4,600 active; AID 463215;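 active = inhibition of yeast growth at or above a set limit in either of two replicates at 10 µM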;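 also: this counterscreen used the strain with wild-type TIM10; 0% = yeast with DMSO and 100% = medium wells lacking yeast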
tim23-1 confirm: confirmation of tim23-1 mutant yeast growth inhibitors. shares compounds with tim23-1 inh. S. cerevisiae tim23-1 growth, BacTiter-Glo luminescence, 24 h. inhibition, % at 20 µM. 83% of 4,400 active. AID 463218;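 active = inhibition above about 39% in either of two replicate wells at 20 µM, limit read from the data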;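 also: temperature-sensitive tim23-1 mutant grown at 25 °C; 0% = DMSO wells with yeast and 100% = medium wells without yeast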
* = called active by the depositor; nt = no result given. Hits are enriched below; roughly 4.6% of the tested compounds scored in any of these assays.

SMILES	PfHsp90 yeast 2	tim23-1 inh	tim10-1 inh	SKKanGAS inh	TIM10 inh	NLRP3 yeast inh	tim10-1 conf	tim23-1 confirm	others
Cc1ccc(C)c(NC(=O)c2ccccc2O)c1	-19	34	5	-8	-4	49	nt	nt
CCN(CC)C(=O)Oc1cc(=O)n2c3c(cccc13)CCC2	-22	33	13	1	10	16	nt	nt
COc1cc(/C=C/C(=O)c2ccc(C)cc2)ccc1OCC#N	3	45	28	-3	33	25	nt	nt
CCn1cc(C(=O)O)c(=O)c2cnc(N3CCN(C(=S)Nc4ccccc4)CC3)nc21	-2	6	-6	-2	6	23	nt	nt
N/C(=N\OC(=O)c1ccc(Cl)cc1Cl)c1ccccn1	-2	76*	41*	8	72*	8	25	70*	TIM10 conf=75*
CC(C)Cn1nc(C(=O)Nc2nnc(C3CC3)s2)c2ccccc2c1=O	-17	52*	47*	nt	20	26	29*	41*
COc1ccccc1CNC(=O)C1CCN(S(=O)(=O)c2ccc3c(c2)C(C)(C)C(=O)N3C)CC1	4	15	13	4	3	-10	nt	nt
O=C(NC(=O)c1ccccc1F)OCc1ccc(Cl)cc1Cl	6	50*	46*	-2	18	39	27	45*
COC(=O)[C@]1(C)N[C@H](CN(C)S(=O)(=O)c2ccc(C)cc2)[C@@H]2C(=O)N(Cc3ccccc3)C(=O)[C@@H]21	1	-1	9	nt	15	2	nt	nt
CCOC(=O)C1=C(Nc2ccc(Cl)cc2)OCC1=O	6	4	0	3	18	17	nt	nt
COC(=O)c1ccc(/C=C/C(=O)OCC(=O)c2ccc[nH]2)cc1	3	1	-12	nt	-18	28	nt	nt
O=C(CN1C(=O)NC2(CCCc3ccccc32)C1=O)c1ccc(Br)cc1 (stereo not given)	5	16	-2	24	-7	4	nt	nt
Oc1ccc(Nc2nc(-c3ccccc3)nc3ccccc23)cc1	-9	61*	59*	-5	42*	21	46*	59*	TIM10 conf=52*
O=c1/c(=C/c2cccc3ccccc23)sc2ncnn12	nt	69*	46*	0	16	3	19	74*
N/C(=N\OC(=O)c1ccccc1)c1cccnc1	nt	8	14	-1	-3	-4	nt	nt
CCCCOC(=O)n1c(=O)oc2cc(S(=O)(=O)N3CCCCC3)ccc21	11	52*	40*	-1	43*	17	39*	55*	TIM10 conf=23
C/C(CC(=O)Nc1ccc(Cl)c(C(F)(F)F)c1)=N\NC(=O)c1ccccc1O	0	57*	47*	104*	32	22	39*	41*
O=C(c1ccccc1[N+](=O)[O-])n1cnc2ccccc21	9	7	33	-9	35	-1	nt	nt
N/C(=N\OC(=O)c1cccs1)c1ccccc1	-20	71*	65*	7	70*	5	63*	67*	TIM10 conf=36*
C=CCCCCCCCCC(=O)NNC1CC(=O)N(c2ccccc2)C1=O (stereo not given)	3	16	24	-4	13	17	nt	nt
CN(C1=C(NC(=O)c2ccc(Cl)cc2)C(=O)c2ccccc2C1=O)c1ccccc1	-46	68*	65*	2	66*	15	61*	72*	TIM10 conf=-10
CC(=O)Cn1ncc(N2CCCCC2)c(Cl)c1=O	-7	-4	1	-3	-8	-14	nt	nt
N/C(=N\OC(=O)c1cccs1)c1cccc(Br)c1	-25	80*	57*	-4	90*	5	59*	51*	TIM10 conf=86*
Clc1ccc(CSc2nncn2-c2ccc3c(c2)OCCO3)cc1	22	52*	41*	17	22	28	33*	47*
CC(C(=O)NCC1CCCCC1)N(C)CC(=O)Nc1ccc(N2CCOCC2)cc1 (stereo not given)	-18	2	11	13	13	4	nt	nt
SMILES	PfHsp90 yeast 2	tim23-1 inh	tim10-1 inh	SKKanGAS inh	TIM10 inh	NLRP3 yeast inh	tim10-1 conf	tim23-1 confirm	others
O=C(c1cccs1)c1no[n+]([O-])c1C(=O)c1cccs1	105*	81*	72*	1	-6	24	87*	97*
CCNC(=O)C12CCC(C)(c3nc4cc(C)c(C)cc4nc31)C2(C)C (stereo not given)	-22	29	28	-4	10	16	nt	nt
COc1cc(OC)c(C(=O)OCC(=O)NCC2CCCCC2)cc1OC	-29	0	9	nt	9	-4	nt	nt
CN(C)c1cccc(C(=O)N2CCCC(CCC(=O)NCc3ccccc3F)C2)c1 (stereo not given)	-10	7	4	1	0	19	nt	nt
Cc1ccc(S(=O)(=O)/N=C2\C=C(NS(=O)(=O)c3ccccc3)C(=O)c3ccccc32)c(C)c1	3	nt	nt	nt	nt	nt	nt	nt
COCCCNc1nc(-c2ccc(Cl)cc2)nc2ccccc12	2	59*	46*	0	27	26	34*	54*
Cc1nc2ccc(Cl)cc2[nH]1	14	nt	nt	nt	nt	nt	nt	nt
CCOc1ccc2nc(NC(=O)C3(C)CC3(Br)Br)sc2c1 (stereo not given)	-2	74*	50*	20	25	24	40*	38*
CCOC(=O)c1c(/N=C/N(C)C)sc(/C=N/Nc2ccccc2)c1-c1ccc(Cl)cc1	4	5	15	3	11	10	nt	nt
CCOC(=O)C1=C(C)N=C2SC(C(=O)OC)=CC(=O)N2C1c1ccc(F)cc1 (stereo not given)	-15	86*	75*	-3	77*	34	81*	78*	TIM10 conf=84*
C/C(=N\NC(=S)NCc1ccccc1)c1ccc(C#N)cc1	17	3	5	2	15	3	nt	nt
CC1CCN(c2ccc(NC(=O)c3ccc(Br)o3)cc2)CC1	12	21	18	19	13	23	nt	nt
Cc1ccc(C(=O)Nc2ccc(Br)c(C(F)(F)F)c2)cc1	nt	67*	75*	30	63*	-16	45*	62*	TIM10 conf=63*
Cc1ccc(/C=N/NC(=O)c2cccs2)s1	9	7	-14	-1	-1	25	nt	nt
Cc1ccc(N2C(=O)CC(N3CCN(C)CC3)C2=O)cc1 (stereo not given)	nt	14	9	-1	1	6	nt	nt
CN(C)CCCN(C(=O)c1cc(-c2cccs2)nc2ccccc12)c1nc2c(F)cccc2s1	25	-3	37	18	30	27	nt	nt
